Drawing on ChEMBL document CHEMBL1961873, “Compounds: GSK PKIS; Assays: Nanosyn kinase panel” (2012), this text covers inhibition for six compounds.

The target in test [1] is Dual specificity protein kinase CLK3 (Homo sapiens) (UniProt P49761). Conditions: at 1 µM.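 Further: each value is the mean inhibition of CLK3.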
The target of test [2] is Dual specificity tyrosine-phosphorylation-regulated kinase 1A (Homo sapiens) (UniProt Q13627). As to conditions: at 0.1 µM.
Test [3] shares this target. As to conditions: at 1 µM.
The target in test [4] is Dual specificity tyrosine-phosphorylation-regulated kinase 1B (Homo sapiens) (UniProt Q9Y463). Conditions: at 0.1 µM.
The target is the same in test [5]. As to conditions: at 1 µM.
For test [6], the target named is T1, Dual specificity tyrosine-phosphorylation-regulated kinase 2 (Homo sapiens) (UniProt Q92630).
T1 sequence (whole entry): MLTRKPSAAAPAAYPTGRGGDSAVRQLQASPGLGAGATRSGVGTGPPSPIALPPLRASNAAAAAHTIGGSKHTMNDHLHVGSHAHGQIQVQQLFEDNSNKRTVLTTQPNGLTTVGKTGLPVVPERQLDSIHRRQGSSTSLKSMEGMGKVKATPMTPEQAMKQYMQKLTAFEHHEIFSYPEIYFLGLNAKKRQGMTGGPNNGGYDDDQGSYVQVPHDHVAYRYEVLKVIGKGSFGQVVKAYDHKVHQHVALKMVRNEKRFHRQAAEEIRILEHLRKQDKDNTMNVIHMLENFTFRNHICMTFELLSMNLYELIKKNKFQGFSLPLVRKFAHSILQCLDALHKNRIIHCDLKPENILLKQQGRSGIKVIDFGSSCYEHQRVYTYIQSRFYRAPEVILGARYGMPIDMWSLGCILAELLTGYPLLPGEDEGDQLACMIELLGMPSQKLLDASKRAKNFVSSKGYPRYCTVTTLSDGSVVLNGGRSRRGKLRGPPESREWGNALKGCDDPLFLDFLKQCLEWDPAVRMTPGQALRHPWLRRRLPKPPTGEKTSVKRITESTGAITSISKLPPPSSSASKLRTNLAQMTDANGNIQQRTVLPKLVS
Conditions: at 0.1 µM.

In test [7] the target is T1, Dual specificity tyrosine-phosphorylation-regulated kinase 2 (Homo sapiens). Conditions: at 1 µM.
Test [8] has as its target Glycogen synthase kinase-3 alpha (Homo sapiens) (UniProt P49840). Conditions: at 0.1 µM.
For test [9] the target is unchanged. As to conditions: at 1 µM.
Test [10] has as its target Glycogen synthase kinase-3 beta (Homo sapiens) (UniProt P49841). As to conditions: at 0.1 µM.
The target is the same in test [11]. Conditions: at 1 µM.
Test [12] concerns the target Homeodomain-interacting protein kinase 1 (Homo sapiens) (UniProt Q86Z02). Conditions: at 0.1 µM.
Test [13] has the same target. As to conditions: at 1 µM.
Test [14] addresses T2, Homeodomain-interacting protein kinase 4 (Homo sapiens) (UniProt Q8NE63).
T2 sequence (whole entry): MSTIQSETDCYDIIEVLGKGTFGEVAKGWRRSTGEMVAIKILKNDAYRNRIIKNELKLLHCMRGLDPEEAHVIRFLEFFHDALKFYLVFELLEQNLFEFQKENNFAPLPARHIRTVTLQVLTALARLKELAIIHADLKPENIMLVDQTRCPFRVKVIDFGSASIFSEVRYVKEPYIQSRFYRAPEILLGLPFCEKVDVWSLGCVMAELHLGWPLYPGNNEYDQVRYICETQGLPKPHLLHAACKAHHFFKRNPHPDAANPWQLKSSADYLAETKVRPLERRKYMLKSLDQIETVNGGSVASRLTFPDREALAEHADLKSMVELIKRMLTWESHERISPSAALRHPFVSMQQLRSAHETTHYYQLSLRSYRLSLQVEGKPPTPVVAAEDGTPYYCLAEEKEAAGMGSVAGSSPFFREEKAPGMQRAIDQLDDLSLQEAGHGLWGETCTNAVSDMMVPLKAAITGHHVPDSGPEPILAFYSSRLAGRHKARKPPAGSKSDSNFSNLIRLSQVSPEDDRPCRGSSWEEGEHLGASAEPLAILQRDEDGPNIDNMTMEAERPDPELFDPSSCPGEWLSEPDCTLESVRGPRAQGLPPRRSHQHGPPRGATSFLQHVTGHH
Conditions: at 0.1 µM.

The target of test [15] is T2, Homeodomain-interacting protein kinase 4 (Homo sapiens). Conditions: at 1 µM.
In test [16] the target is Mitogen-activated protein kinase 9 (Homo sapiens) (UniProt P45984). Conditions: at 0.1 µM.
The target is the same in test [17]. As to conditions: at 1 µM.
Test [18] has as its target Mitogen-activated protein kinase 1 (Homo sapiens) (UniProt P28482). Conditions: at 0.1 µM.
The target is the same in test [19]. As to conditions: at 1 µM.
The target of test [20] is Mitogen-activated protein kinase 3 (Homo sapiens) (UniProt P27361). As to conditions: at 0.1 µM.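 Further: each value is a mean inhibition figure.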
Mitogen-activated protein kinase 3 (Homo sapiens), sequence (P27361 whole entry): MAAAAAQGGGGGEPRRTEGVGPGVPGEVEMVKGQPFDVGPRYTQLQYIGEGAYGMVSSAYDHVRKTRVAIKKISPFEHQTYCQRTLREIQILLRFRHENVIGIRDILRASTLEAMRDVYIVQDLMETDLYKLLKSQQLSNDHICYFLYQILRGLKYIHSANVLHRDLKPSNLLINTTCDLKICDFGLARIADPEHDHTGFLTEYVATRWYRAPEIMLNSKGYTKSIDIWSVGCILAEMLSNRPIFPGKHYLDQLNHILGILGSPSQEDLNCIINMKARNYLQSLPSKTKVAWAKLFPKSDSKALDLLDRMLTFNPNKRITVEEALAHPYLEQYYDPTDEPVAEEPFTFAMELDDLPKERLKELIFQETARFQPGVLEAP

Homeodomain-interacting protein kinase 1 (Homo sapiens), sequence (Q86Z02 whole entry, looked up): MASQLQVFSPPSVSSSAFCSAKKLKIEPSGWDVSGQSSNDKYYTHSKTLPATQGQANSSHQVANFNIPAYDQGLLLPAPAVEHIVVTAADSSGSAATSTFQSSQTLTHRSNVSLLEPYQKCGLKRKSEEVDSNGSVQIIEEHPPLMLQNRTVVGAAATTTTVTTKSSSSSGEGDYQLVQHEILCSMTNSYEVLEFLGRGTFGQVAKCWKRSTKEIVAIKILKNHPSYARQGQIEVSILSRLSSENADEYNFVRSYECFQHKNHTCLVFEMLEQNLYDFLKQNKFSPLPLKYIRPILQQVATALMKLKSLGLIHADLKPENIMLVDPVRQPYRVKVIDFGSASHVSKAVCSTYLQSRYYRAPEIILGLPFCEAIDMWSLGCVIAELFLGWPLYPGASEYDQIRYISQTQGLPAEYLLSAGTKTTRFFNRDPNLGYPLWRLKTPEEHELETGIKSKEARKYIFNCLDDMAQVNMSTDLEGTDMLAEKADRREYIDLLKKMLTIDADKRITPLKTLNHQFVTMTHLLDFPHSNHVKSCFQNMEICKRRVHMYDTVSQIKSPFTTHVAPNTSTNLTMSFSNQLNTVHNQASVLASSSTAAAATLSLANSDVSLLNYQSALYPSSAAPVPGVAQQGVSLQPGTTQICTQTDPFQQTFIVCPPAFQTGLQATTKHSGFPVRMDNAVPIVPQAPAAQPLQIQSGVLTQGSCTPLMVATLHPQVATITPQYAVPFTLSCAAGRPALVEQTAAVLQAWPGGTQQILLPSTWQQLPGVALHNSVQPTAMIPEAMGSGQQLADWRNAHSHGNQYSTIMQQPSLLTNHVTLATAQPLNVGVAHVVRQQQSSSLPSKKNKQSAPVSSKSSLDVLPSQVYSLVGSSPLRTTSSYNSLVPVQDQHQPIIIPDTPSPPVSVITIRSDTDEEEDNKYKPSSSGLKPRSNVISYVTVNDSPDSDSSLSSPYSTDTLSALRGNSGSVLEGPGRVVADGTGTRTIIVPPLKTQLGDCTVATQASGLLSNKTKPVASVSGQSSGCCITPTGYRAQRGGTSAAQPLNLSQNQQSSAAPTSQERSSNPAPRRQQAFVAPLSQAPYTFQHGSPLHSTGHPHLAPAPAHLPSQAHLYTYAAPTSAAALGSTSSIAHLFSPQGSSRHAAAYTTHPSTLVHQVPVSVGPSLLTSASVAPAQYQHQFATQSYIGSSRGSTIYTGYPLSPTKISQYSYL
Glycogen synthase kinase-3 alpha (Homo sapiens), sequence (P49840 2-483 limits assumed): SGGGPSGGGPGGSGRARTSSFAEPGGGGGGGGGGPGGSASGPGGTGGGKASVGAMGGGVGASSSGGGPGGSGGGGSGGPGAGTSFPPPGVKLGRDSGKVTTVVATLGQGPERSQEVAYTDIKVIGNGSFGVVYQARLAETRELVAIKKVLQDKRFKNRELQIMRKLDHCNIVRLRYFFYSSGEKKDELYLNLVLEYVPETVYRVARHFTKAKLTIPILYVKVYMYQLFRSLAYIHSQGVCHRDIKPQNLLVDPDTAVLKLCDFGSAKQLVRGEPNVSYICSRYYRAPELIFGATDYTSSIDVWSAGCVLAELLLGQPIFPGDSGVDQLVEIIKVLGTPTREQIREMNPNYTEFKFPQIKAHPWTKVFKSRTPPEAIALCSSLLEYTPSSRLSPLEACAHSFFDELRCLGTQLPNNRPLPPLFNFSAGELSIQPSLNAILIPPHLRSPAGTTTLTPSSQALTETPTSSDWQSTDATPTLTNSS
Glycogen synthase kinase-3 beta (Homo sapiens), sequence (P49841 whole entry, looked up): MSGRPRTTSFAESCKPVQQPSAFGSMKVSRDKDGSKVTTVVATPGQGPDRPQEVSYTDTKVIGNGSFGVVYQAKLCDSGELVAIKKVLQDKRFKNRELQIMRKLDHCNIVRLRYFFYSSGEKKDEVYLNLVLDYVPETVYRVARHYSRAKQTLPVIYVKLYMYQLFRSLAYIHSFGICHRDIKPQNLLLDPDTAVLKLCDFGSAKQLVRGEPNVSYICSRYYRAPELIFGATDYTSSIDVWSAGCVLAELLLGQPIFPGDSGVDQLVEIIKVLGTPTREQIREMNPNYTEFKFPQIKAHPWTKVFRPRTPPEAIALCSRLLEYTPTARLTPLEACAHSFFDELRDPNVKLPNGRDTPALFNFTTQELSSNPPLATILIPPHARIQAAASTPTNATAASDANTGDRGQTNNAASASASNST
Mitogen-activated protein kinase 9 (Homo sapiens), sequence (P45984 whole entry, looked up): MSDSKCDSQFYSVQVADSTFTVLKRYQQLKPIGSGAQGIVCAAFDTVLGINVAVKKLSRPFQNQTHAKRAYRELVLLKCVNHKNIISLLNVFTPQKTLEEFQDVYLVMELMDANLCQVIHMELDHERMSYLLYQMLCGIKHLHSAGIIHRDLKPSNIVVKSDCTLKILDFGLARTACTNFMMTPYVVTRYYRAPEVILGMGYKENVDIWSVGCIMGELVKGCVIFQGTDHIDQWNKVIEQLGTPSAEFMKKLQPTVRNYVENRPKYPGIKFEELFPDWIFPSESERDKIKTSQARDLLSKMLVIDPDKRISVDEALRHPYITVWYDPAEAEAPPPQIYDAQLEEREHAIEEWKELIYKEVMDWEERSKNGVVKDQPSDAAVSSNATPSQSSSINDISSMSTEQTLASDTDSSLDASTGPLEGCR
Dual specificity protein kinase CLK3 (Homo sapiens), sequence (P49761 whole entry, looked up): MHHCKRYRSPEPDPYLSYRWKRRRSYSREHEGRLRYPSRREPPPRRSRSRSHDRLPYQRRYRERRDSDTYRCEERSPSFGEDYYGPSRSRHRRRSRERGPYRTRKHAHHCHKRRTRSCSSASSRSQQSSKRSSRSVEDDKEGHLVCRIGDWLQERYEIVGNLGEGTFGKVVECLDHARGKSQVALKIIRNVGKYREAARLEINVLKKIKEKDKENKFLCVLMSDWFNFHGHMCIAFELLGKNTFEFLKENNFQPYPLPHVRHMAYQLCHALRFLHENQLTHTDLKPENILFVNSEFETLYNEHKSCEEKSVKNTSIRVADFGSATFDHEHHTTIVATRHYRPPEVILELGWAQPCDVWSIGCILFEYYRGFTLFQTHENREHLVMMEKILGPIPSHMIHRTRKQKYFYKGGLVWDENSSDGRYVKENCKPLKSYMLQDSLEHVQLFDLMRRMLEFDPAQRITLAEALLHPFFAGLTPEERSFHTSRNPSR
Mitogen-activated protein kinase 1 (Homo sapiens), sequence (P28482 whole entry): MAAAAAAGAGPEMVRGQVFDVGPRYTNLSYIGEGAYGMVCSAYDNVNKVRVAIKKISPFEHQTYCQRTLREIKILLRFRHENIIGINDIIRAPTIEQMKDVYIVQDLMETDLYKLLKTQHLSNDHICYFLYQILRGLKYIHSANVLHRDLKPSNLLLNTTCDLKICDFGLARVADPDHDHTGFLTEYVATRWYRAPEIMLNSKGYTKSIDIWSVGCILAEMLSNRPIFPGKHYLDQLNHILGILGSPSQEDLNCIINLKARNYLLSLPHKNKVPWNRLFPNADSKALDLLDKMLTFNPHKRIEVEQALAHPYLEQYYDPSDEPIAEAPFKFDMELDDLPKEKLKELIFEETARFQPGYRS
Dual specificity tyrosine-phosphorylation-regulated kinase 1B (Homo sapiens), sequence (Q9Y463 whole entry, looked up): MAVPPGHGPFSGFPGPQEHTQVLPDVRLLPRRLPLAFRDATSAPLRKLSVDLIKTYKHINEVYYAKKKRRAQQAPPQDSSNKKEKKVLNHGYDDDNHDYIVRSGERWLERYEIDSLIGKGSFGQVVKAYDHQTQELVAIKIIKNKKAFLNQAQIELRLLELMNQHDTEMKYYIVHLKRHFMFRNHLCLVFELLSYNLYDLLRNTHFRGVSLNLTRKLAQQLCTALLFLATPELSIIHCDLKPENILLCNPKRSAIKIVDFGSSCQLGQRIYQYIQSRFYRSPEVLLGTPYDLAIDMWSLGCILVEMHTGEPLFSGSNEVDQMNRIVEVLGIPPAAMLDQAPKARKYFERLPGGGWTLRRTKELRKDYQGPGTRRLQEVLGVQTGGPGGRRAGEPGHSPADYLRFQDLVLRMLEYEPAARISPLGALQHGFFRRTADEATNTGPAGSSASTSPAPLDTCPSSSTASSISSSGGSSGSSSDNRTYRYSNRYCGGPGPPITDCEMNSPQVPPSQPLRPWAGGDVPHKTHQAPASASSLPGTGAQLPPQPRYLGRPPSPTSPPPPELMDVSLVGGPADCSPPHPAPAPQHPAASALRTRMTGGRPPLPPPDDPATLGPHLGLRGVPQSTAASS

Regarding `CCCN1CCC=C(c2ccc(Nc3nc(Nc4ccccc4C(N)=O)c4cc[nH]c4n3)c(C)c2)C1`, the inhibition in test [1] amounted to 6.97%; in test [2] it was 56.2%; in [3] it was 92.3%; in test [4], 39.5%; in [5], 71.1%; in test [6] it was 8.53%. The inhibition in test [7] came out at 44.2%; in [8], 5.89%; in test [9], 28.1%; in test [10], 3.05%; in test [11], 17.1%; in test [12], 16.3%. For the same compound, the inhibition came out at 59.6% in [13]; 15.1% in test [14]; 56.5% in test [15]; 46.5% in [16]; 84.9% in test [17]; 6.87% in [18]. Moreover, the inhibition in test [19] stood at 29.5%; in test [20] it was 6.39%.

Regarding `CS(=O)(=O)CCN(CC#N)Cc1ccc(-c2ccc3ncnc(Nc4ccc(OCc5cccc(F)c5)c(Cl)c4)c3c2)o1`, the inhibition in test [1] is -4.13%; in [2], -2.78%; in test [3], -0.17%; in test [4], -4.49%; in test [5], -3.08%; in test [6], 0.54%. Also, the inhibition in [7] is 0.76%; in [8], -1.48%; in test [9] it was 0.08%; in [10] it was -2.26%; in test [11] it was -0.38%; in [12], -6.53%. For the same compound, the inhibition in [13] was -4.34%; in test [14], 0.31%; in [15] it was 2.79%; in [16], -0.56%; in test [17], 2.18%; in test [18], 3.93%. Moreover, the values for the inhibition in test [19] and in test [20] were 1.9% and 1.67%, respectively.

Take `CS(=O)(=O)CCNCc1ccc(-c2ccc3ncnc(Nc4ccc(OCc5cccc(F)c5)c(C(F)(F)F)c4)c3c2)o1`: the inhibition in test [1] was 0.98%; in [2], 2.19%; in [3], 1.7%; in test [4] it was -1.48%; in [5] it was -1.44%; in test [6], 2.83%. Further, the inhibition is 3.42% in [7]; 1.48% in test [8]; 0.2% in test [9]; 0.25% in test [10]; -0.18% in test [11]; -1.8% in test [12]. For the same compound, the inhibition in [13] is -2.73%; in [14] it was -1.19%; in test [15] it was -0.51%; in test [16], 5.87%; in [17], 4.78%; in test [18], 5.04%. Besides, the inhibition in [19] is 5.42%; in test [20] it was 2.83%.

With `COC(=O)Nc1nc2cc(Oc3ccc(NC(=O)Nc4cccc(C(=O)O)c4)cc3)ccc2[nH]1`, the inhibition in test [1] is 0.74%; in [2], -4.02%; in [3], -1.76%; in test [4] it was -3.44%; in test [5] it was -1.48%; in test [6], 0.41%. In addition, the inhibition in test [7] is -0.17%; in [8], -2.54%; in test [9], 1.82%; in test [10] it was -2.48%; in [11] it was 2.13%; in test [12] it was -2.08%. Further, the inhibition in [13] is 0.32%; in test [14], 0.29%; in test [15], 3.06%; in test [16], -0.11%; in test [17] it was -0.13%; in test [18] it was 0.56%. Further, the values for the inhibition in test [19] and in test [20] were 0.1% and 0.92%, respectively.

For `COc1cc2ncn(-c3cc(OCc4ccccc4C(F)(F)F)c(C(N)=O)s3)c2cc1OC`, the inhibition in test [1] is -2.17%; in test [2], -1.02%; in test [3], 2.2%; in test [4] it was -4.5%; in [5] it was -2.84%; in test [6] it was 1.73%. In addition, the inhibition in test [7] was 3.25%; in test [8], 0.16%; in test [9] it was 4.9%; in test [10] it was -0.65%; in [11], 7.21%; in test [12], -1.28%. Moreover, the inhibition is 4.22% in [13]; 10.1% in test [14]; 40.6% in test [15]; 1.63% in test [16]; 2.16% in [17]; 4.18% in test [18]. Besides, the inhibition in test [19] is 6.38%; in [20] it was 5.3%.

On to `CC1=C(C(=O)Nc2ccc3[nH]ncc3c2)C(c2ccc(Cl)c(Cl)c2)CC(=O)N1` (stereo not given), for which the inhibition in test [1] was 2.49%; in test [2], -0.12%; in [3], 3.73%; in test [4] it was 0.77%; in test [5], 3.21%; in test [6], 1.35%. Also, the inhibition in test [7] was 2.88%; in test [8] it was 0.15%; in [9], 4.5%; in test [10] it was -0.24%; in [11], 4.85%; in test [12] it was 0.46%. Further, the inhibition in test [13] was -2.51%; in test [14] it was 1%; in [15], 4.37%; in test [16], 1.22%; in test [17] it was 2.79%; in test [18] it was 3.85%. Also, the values for the inhibition in test [19] and in test [20] were 27.4% and 2.47%, respectively.

The inhibition is the drop in the measured response relative to a control, in per cent.
